# Activity calls are given as the source filed them. The calls were made as follows: active = hit-call score of the fitted dose curve at least 0.9, where 1 is the maximum; inactive = score below 0.9.
# How the values were obtained:
# [1] = ATG_NFI_CIS: Attagene CIS-FACTORIAL HepG2 Assay for human Nuclear Factor I (NFI) (AID 2282989); conditions: HepG2 cis-regulatory reporter, NFI response element transcription; actives raise or lower the signal
# Summary of the method: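 Multiplexed cis-reporter system in human HepG2 cells reports native TF activity as reporter mRNA induction 24 h post-dose. Fragments labelled with 6-FAM, HpaI-digested and resolved by capillary electrophoresis; activity fitted both directions versus DMSO.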
# [2] = target: Myc proto-oncogene protein (Homo sapiens) (UniProt P01106); test: ATG_Myc_CIS: Attagene CIS-FACTORIAL HepG2 Assay for human Myelocytomatosis (Myc) Proto-Oncogene Transcription Factor (AID 2282990); conditions: HepG2, Attagene cis-reporter transcription factor activity; actives raise or lower the signal
# Summary of the method: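 HepG2, transient MRTU transfection (cis promoters, endogenous TFs); 24 h dosing; TriZol RNA → oligo(dT) RT → PCR → 6-FAM primer extension → HpaI cut → CE. Bidirectional fit vs DMSO.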
# [3] = ATG_NF_kB_CIS: Attagene CIS-FACTORIAL HepG2 Assay for human Nuclear Factor Kappa B (NF-kB) (AID 2282991); conditions: HepG2 Attagene cis-factorial NF-kB reporter mRNA; actives raise or lower the signal
# Summary of the method: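 Multiplexed cis-reporter assay in transiently transfected HepG2. 24 h treatment; RNA isolated, RT-PCR, labelled fragments resolved by CE. DMSO baseline.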
# [4] = ATG_NRF2_ARE_CIS: Attagene CIS-FACTORIAL HepG2 Assay for human Nuclear Factor Erythroid 2 Related Factor 2 (NFR2) response to Antioxidant Response Elements (ARE) (AID 2282992); conditions: HepG2 Attagene ARE/NRF2 reporter, transcription factor activity; actives raise or lower the signal;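 as to AC50: reporter mRNA level measured by RT-PCR and capillary electrophoresis fluorescence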
# Summary of the method: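 Fluorescence intensity of reporter-specific cDNA fragments, separated by capillary electrophoresis, reflects mRNA induction in transfected HepG2 cells at 24 h. Activity is fitted bidirectionally, DMSO serving as baseline.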
# [5] = ATG_Oct_MLP_CIS: Attagene CIS-FACTORIAL HepG2 Assay for human Octamer-Binding Transcription Factor (Oct) (AID 2282993); conditions: HepG2 Attagene cis-factorial Oct reporter, mRNA; actives raise or lower the signal
# Summary of the method: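 After 24 h compound exposure, transfected HepG2 cells were lysed for total RNA; reporter-specific cDNA was PCR-amplified, fluorescently labelled and sized by capillary electrophoresis. Bidirectional curve fitting used DMSO as baseline.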
# [6] = target: Cellular tumor antigen p53 (Homo sapiens) (UniProt P04637); test: ATG_p53_CIS: Attagene CIS-FACTORIAL HepG2 Assay for human p53 Transcription Factor (AID 2282994); conditions: HepG2 p53 cis-element reporter, Attagene mRNA; actives raise or lower the signal
# Summary of the method: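 Transiently transfected HepG2 (multiple cis reporter transcription units); exposure 24 h; reporter RNA via RT-PCR, 6-FAM extension, 2 h HpaI digest at 37 C, CE detection; DMSO baseline.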
# Myc proto-oncogene protein (Homo sapiens), sequence (P01106 whole entry, looked up): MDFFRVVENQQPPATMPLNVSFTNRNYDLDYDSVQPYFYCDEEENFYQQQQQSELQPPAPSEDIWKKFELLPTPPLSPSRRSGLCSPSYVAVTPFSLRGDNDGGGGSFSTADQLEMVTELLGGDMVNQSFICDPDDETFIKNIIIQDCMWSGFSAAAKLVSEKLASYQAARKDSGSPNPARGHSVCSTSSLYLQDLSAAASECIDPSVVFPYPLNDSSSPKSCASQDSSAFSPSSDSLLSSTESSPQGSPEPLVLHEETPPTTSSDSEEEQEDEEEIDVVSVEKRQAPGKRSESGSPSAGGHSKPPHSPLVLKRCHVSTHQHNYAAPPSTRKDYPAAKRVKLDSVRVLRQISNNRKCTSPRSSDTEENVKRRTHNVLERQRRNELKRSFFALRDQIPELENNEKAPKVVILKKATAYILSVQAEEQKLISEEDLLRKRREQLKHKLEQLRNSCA
# Cellular tumor antigen p53 (Homo sapiens), sequence (P04637 whole entry, looked up): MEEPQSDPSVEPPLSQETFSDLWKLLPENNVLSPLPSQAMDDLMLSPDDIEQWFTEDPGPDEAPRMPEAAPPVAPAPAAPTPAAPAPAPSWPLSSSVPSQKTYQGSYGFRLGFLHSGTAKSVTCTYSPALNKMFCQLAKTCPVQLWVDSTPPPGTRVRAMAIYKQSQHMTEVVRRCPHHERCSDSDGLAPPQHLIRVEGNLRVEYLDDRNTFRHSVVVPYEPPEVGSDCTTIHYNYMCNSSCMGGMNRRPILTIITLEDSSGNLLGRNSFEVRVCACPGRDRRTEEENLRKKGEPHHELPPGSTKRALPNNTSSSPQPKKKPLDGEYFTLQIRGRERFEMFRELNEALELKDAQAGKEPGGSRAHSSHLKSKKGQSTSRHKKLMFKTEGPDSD
smiles,measurement,setting,value
OC[C@H]1O[C@@H]2O[C@H]3[C@H](O)[C@@H](O)[C@@H](O[C@H]4[C@H](O)[C@@H](O)[C@@H](O[C@H]5[C@H](O)[C@@H](O)[C@@H](O[C@H]6[C@H](O)[C@@H](O)[C@@H](O[C@H]7[C@H](O)[C@@H](O)[C@@H](O[C@H]8[C@H](O)[C@@H](O)[C@@H](O[C@H]9[C@H](O)[C@@H](O)[C@@H](O[C@H]1[C@H](O)[C@H]2O)O[C@@H]9CO)O[C@@H]8CO)O[C@@H]7CO)O[C@@H]6CO)O[C@@H]5CO)O[C@@H]4CO)O[C@@H]3CO,outcome,[1],inactive
same,outcome,[2],inactive
same,outcome,[3],inactive
same,outcome,[4],inactive
same,outcome,[5],inactive
O=C1OC(=O)c2c(Br)c(Br)c(Br)c(Br)c21,outcome,[1],inactive
same,outcome,[2],inactive
same,outcome,[3],inactive
same,AC50,[4],100 µM (active)
same,outcome,[5],inactive
CC1CCC(C(C)C)C(O)C1 (centres undefined),outcome,[1],inactive
same,outcome,[2],inactive
same,outcome,[3],inactive
same,outcome,[4],inactive
same,outcome,[5],inactive
CC(C)(C)OC(=O)c1ccc(O)cc1,outcome,[1],inactive
same,outcome,[2],inactive
same,outcome,[3],inactive
same,AC50,[4],35 µM (active)
same,AC50,[5],100 µM (active)
C[C@H]1O[C@@H](O[C@H]2[C@@H](O)C[C@H](O[C@H]3[C@@H](O)C[C@H](O[C@H]4CC[C@@]5(C)[C@H](CC[C@@H]6[C@@H]5C[C@@H](O)[C@]5(C)[C@@H](C7=CC(=O)OC7)CC[C@]65O)C4)O[C@@H]3C)O[C@@H]2C)C[C@H](O)[C@@H]1O,AC50,[1],0.0705 µM (active)
same,outcome,[2],inactive
same,AC50,[3],0.348 µM (active)
same,AC50,[4],0.613 µM (active)
same,AC50,[5],0.133 µM (active)
CC(=O)CC(=O)Nc1ccc(C)cc1C,outcome,[1],inactive
same,outcome,[2],inactive
same,outcome,[3],inactive
same,outcome,[4],inactive
same,outcome,[5],inactive
same,outcome,[6],inactive
C=CC(C)C#N (centres undefined),outcome,[1],inactive
same,outcome,[2],inactive
same,outcome,[3],inactive
same,outcome,[4],inactive
same,outcome,[5],inactive
same,outcome,[6],inactive
C=CCOC(=O)CCCCCC,outcome,[1],inactive
same,outcome,[2],inactive
same,outcome,[3],inactive
same,outcome,[4],inactive
same,outcome,[5],inactive
same,outcome,[6],inactive
O=c1c(O)c(-c2ccc(O)cc2)oc2cc(O)cc(O)c12,outcome,[1],inactive
same,outcome,[2],inactive
same,outcome,[3],inactive
same,AC50,[4],8.93 µM (active)
same,outcome,[5],inactive
same,outcome,[6],inactive
CC(C)(C)C1=CC(=O)C(C(C)(C)C)=CC1=O,outcome,[1],inactive
same,AC50,[2],77.3 µM (active)
same,AC50,[3],50 µM (active)
same,AC50,[4],13.7 µM (active)
same,outcome,[5],inactive
same,AC50,[6],30.5 µM (active)
CC(=O)O[C@H]1C[C@@H]2CC[C@@]1(C)C2(C)C,outcome,[1],inactive
same,outcome,[2],inactive
same,outcome,[3],inactive
same,outcome,[4],inactive
same,outcome,[5],inactive
same,outcome,[6],inactive
CCC(Cl)C(Cl)C(Cl)CC(Cl)C(Cl)C(C)Cl (centres undefined),outcome,[1],inactive
same,outcome,[2],inactive
same,outcome,[3],inactive
same,AC50,[4],43.4 µM (active)
same,outcome,[5],inactive
same,outcome,[6],inactive
CC(=O)NCCO,outcome,[1],inactive
same,outcome,[2],inactive
same,outcome,[3],inactive
same,outcome,[4],inactive
same,outcome,[5],inactive
same,outcome,[6],inactive
COc1ccc(N)c([N+](=O)[O-])c1,outcome,[1],inactive
same,outcome,[2],inactive
same,outcome,[3],inactive
same,outcome,[4],inactive
same,outcome,[5],inactive
same,outcome,[6],inactive
C=Cc1ccc(C)cc1,outcome,[1],inactive
same,outcome,[2],inactive
same,outcome,[3],inactive
same,outcome,[4],inactive
same,outcome,[5],inactive
same,outcome,[6],inactive
NC(=S)NNC(N)=S,outcome,[1],inactive
same,outcome,[2],inactive
same,outcome,[3],inactive
same,outcome,[4],inactive
same,outcome,[5],inactive
same,outcome,[6],inactive
CC(C)=CCCC(C)CCOC=O (centres undefined),outcome,[1],inactive
same,outcome,[2],inactive
same,outcome,[3],inactive
same,outcome,[4],inactive
same,outcome,[5],inactive
same,outcome,[6],inactive
Cc1cccc(Nc2ccccc2)c1,outcome,[1],inactive
same,outcome,[2],inactive
same,outcome,[3],inactive
same,AC50,[4],70.6 µM (active)
same,outcome,[5],inactive
same,outcome,[6],inactive
OCCc1ccccc1,outcome,[1],inactive
same,outcome,[2],inactive
same,outcome,[3],inactive
same,outcome,[4],inactive
same,outcome,[5],inactive
same,outcome,[6],inactive
Cc1ncc[nH]1,outcome,[1],inactive
same,outcome,[2],inactive
same,outcome,[3],inactive
same,outcome,[4],inactive
same,outcome,[5],inactive
same,outcome,[6],inactive
CCCCCCCCc1ccc(S(=O)(=O)O)cc1,AC50,[1],185 µM (active)
same,outcome,[2],inactive
same,AC50,[3],130 µM (active)
same,AC50,[4],99.5 µM (active)
same,outcome,[5],inactive
same,outcome,[6],inactive
COC(C)(C)CCCC(C)CC=O (centres undefined),outcome,[1],inactive
same,outcome,[2],inactive
same,outcome,[3],inactive
same,outcome,[4],inactive
same,outcome,[5],inactive
same,outcome,[6],inactive
CCCCCCCCCC(C)C=O (centres undefined),outcome,[1],inactive
same,outcome,[2],inactive
same,outcome,[3],inactive
same,AC50,[4],100 µM (active)
same,outcome,[5],inactive
same,outcome,[6],inactive
CS(C)=O,outcome,[1],inactive
same,outcome,[2],inactive
same,outcome,[3],inactive
same,outcome,[4],inactive
same,outcome,[5],inactive
same,outcome,[6],inactive
COCCc1ccc(OCC(O)CNC(C)C)cc1 (centres undefined),outcome,[1],inactive
same,outcome,[2],inactive
same,outcome,[3],inactive
same,outcome,[4],inactive
same,outcome,[5],inactive
same,outcome,[6],inactive
C[C@H]1C[C@@H](O)CC(C)(C)C1,outcome,[1],inactive
same,outcome,[2],inactive
same,outcome,[3],inactive
same,outcome,[4],inactive
same,outcome,[5],inactive
same,outcome,[6],inactive
CCOC(=O)CN,outcome,[1],inactive
same,outcome,[2],inactive
same,outcome,[3],inactive
same,outcome,[4],inactive
same,outcome,[5],inactive
same,outcome,[6],inactive
NCC1CCCC(CN)C1 (centres undefined),outcome,[1],inactive
same,outcome,[2],inactive
same,outcome,[3],inactive
same,outcome,[4],inactive
same,outcome,[5],inactive
same,outcome,[6],inactive
CC(C)c1ccccc1O,outcome,[1],inactive
same,outcome,[2],inactive
same,outcome,[3],inactive
same,outcome,[4],inactive
same,outcome,[5],inactive
same,outcome,[6],inactive
